PubChem BioAssay (NCATS)
Records with an inconclusive call do not appear. Calls of active or inactive are those of the source. The call rests on the fitted dose curve; in most records, active means well fitted curve in the direction sought with a large enough effect; inconclusive means small, poorly fitted or top-dose-only effect, or another doubt; inactive means no such curve, though single readings can be large; an effect the other way counts as inactive or inconclusive. Numbered stars: 1 amine (or outer) side, 2 acyl side, 3 side chain; on linkers, the order of the positions; unused ones are H or OH. Bridge positions count the residues as written; N and C are the ends. Square brackets hold non-standard residues; d marks the D form. Peptide text beside a SMILES is read from it. * marks the point of attachment. ξ: configuration not given here. ΔAla(Z-3-ureido) = NC(=O)N/C=C(\N)C(=O)O; X2 = NC1=NC(O)CC(C(N[*:1])C(=O)[*:2])N1; X1 = NC1=NCCC(C(N[*:1])C(=O)[*:2])N1; ξβ3hOrn = NCCCC(N)CC(=O)*; Dap = NC[CH](N)C(=O)O

Assays:
[1] = S16 Schwann cell PMP22 intronic element firefly luciferase assay (AID 624032); further: nearly all actives have a fitted effect of over 30% in size
Method in brief: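 Rat S16 Schwann cells stably carrying firefly luciferase driven by a PMP22 intronic element, in 10% FBS, treated 24 h at 37 C. ONE-Glo luminescence normalized to PTC124 control and DMSO (0%); curves classed by r2, magnitude and activity.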

3D7 = assay: qHTS profiling for inhibitors of Plasmodium falciparum proliferation (AID 504749); further: nearly all actives have a fitted effect of over 60% in size; details: P. falciparum in erythrocytes, SYBR Green DNA, 72 h; series mostly up to 28.7 µM
Method in brief: (§1)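 Readout was DNA-dye fluorescence from lysed cultures, ex 485/em 535 nm. Parasitized red cells had grown 72 h with compound; data scaled between 0.29 uM artemisinin and DMSO wells and corrected using vehicle-only plates.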

AS120 = assay: as above; details: P. falciparum in erythrocytes, SYBR Green DNA, 72 h; series mostly up to 28.7 µM
Method in brief: as §1

ATS95 = assay: as above; details: P. falciparum in erythrocytes, SYBR Green DNA, 72 h; series mostly up to 28.7 µM
Method in brief: as §1

CP191 = assay: as above; details: P. falciparum in erythrocytes, SYBR Green DNA, 72 h; series mostly up to 28.7 µM
Method in brief: as §1

CP211 = assay: as above; details: P. falciparum in erythrocytes, SYBR Green DNA, 72 h; series mostly up to 28.7 µM
Method in brief: as §1

CP247 = assay: as above; details: P. falciparum in erythrocytes, SYBR Green DNA, 72 h; series mostly up to 28.7 µM
Method in brief: as §1

CP250 = assay: as above; details: P. falciparum in erythrocytes, SYBR Green DNA, 72 h; series mostly up to 28.7 µM
Method in brief: as §1

CP262 = assay: as above; details: P. falciparum in erythrocytes, SYBR Green DNA, 72 h; series mostly up to 28.7 µM
Method in brief: as §1

CP297 = assay: as above; details: P. falciparum in erythrocytes, SYBR Green DNA, 72 h; series mostly up to 28.7 µM
Method in brief: as §1

CP335 = assay: as above; details: P. falciparum in erythrocytes, SYBR Green DNA, 72 h; series mostly up to 28.7 µM
Method in brief: as §1

Dd2 = assay: as above; details: P. falciparum in erythrocytes, SYBR Green DNA, 72 h; series mostly up to 28.7 µM
Method in brief: as §1

ECU = assay: as above; details: P. falciparum in erythrocytes, SYBR Green DNA, 72 h; series mostly up to 28.7 µM
Method in brief: as §1

GB4 = assay: as above; details: P. falciparum in erythrocytes, SYBR Green DNA, 72 h; series mostly up to 28.7 µM
Method in brief: as §1

N140 = assay: as above; details: P. falciparum in erythrocytes, SYBR Green DNA, 72 h; series mostly up to 28.7 µM
Method in brief: as §1

P93_24 = assay: as above; details: P. falciparum in erythrocytes, SYBR Green DNA, 72 h; series mostly up to 28.7 µM
Method in brief: as §1

PAD = assay: as above; details: P. falciparum in erythrocytes, SYBR Green DNA, 72 h; series mostly up to 28.7 µM
Method in brief: as §1

SC27B = assay: as above; details: P. falciparum in erythrocytes, SYBR Green DNA, 72 h; series mostly up to 28.7 µM
Method in brief: as §1

TAB113 = assay: as above; details: P. falciparum in erythrocytes, SYBR Green DNA, 72 h; series mostly up to 28.7 µM
Method in brief: as §1

TAB165 = assay: as above; details: P. falciparum in erythrocytes, SYBR Green DNA, 72 h; series mostly up to 28.7 µM
Method in brief: as §1

Measured: Potency

CNCC(=O)NC(CCCN=C(N)N)C(=O)NC(C(=O)NC(Cc1ccc(O)cc1)C(=O)NC(C(=O)NC(Cc1cnc[nH]1)C(=O)N1CCCC1C(=O)NC(C)C(=O)O)C(C)C)C(C)C (centres undefined)
inactive: all assays above

CC(N)C(=O)NCC(=O)NC1CSSCC(C(=O)O)NC(=O)C(CO)NC(=O)C(C(C)O)NC(=O)C(Cc2ccccc2)NC(=O)C(C(C)O)NC(=O)C(CCCCN)NC(=O)C(Cc2c[nH]c3ccccc23)NC(=O)C(Cc2ccccc2)NC(=O)C(Cc2ccccc2)NC(=O)C(CC(N)=O)NC(=O)C(CCCCN)NC1=O (centres undefined)
inactive: all assays above

CC(C)C[C@H](NC(=O)[C@@H](Cc1c[nH]c2ccccc12)NC(=O)[C@@H](Cc1ccc(O)cc1)NC(=O)[C@@H](CO)NC(=O)[C@@H](Cc1c[nH]c2ccccc12)NC(=O)C(Cc1cnc[nH]1)NC(=O)C1CCC(=O)N1)C(=O)N[C@@H](CCCN=C(N)N)C(=O)N1CCC[C@@H]1C(=O)NCC(N)=O (some centres undefined)
inactive: all assays above

CC(=O)OCC(=O)[C@@]1(O)CCC2C3CCC4=CC(=O)CC[C@]4(C)C3=CC[C@@]21C (some centres undefined)
inactive: all assays above

O=C1/C(=C\c2cccs2)CCC/C1=C/c1cccs1
not listed: CP191 | CP335
inactive: all other assays above

CC1(C)C(/C=C/C=C/C=C/C=C2\N(CCCCS(=O)(=O)O)c3ccc4ccccc4c3C2(C)C)=[N+](CCCCS(=O)(=O)[O-])c2ccc3ccccc3c21
not listed: 3D7 | CP335
inactive: all other assays above

Cn1cc(O)nc1NC(=O)Nc1cccc(Cl)c1
not listed: CP191 | CP250 | CP262 | GB4
inactive: all other assays above

CC(C)C(NC(=O)C(CC(=O)O)NC(=O)C(CCCCN)NC(=O)C(N)CCCN=C(N)N)C(=O)NC(Cc1ccc(O)cc1)C(=O)O (centres undefined) (H-RKDVY-OH; configuration not given here)
inactive: all assays above

NCCCC(N)CC(=O)NCC1NC(=O)C(CO)NC(=O)C(N)CNC(=O)C(C2CCN=C(N)N2)NC(=O)/C(=C/NC(N)=O)NC1=O (stereo not drawn) (H-[Dap]S[Dap](ξβ3hOrn)[ΔAla(Z-3-ureido)][X1]; lactam 1-C; configuration not given here)
not listed: [1]
inactive: all other assays above

CC(C)CC(NC(=O)C(COC(C)(C)C)NC(=O)C(Cc1ccc(O)cc1)NC(=O)C(CO)NC(=O)C(Cc1c[nH]c2ccccc12)NC(=O)C(Cc1cnc[nH]1)NC(=O)C1CCC(=O)N1)C(=O)NC(CCCN=C(N)N)C(=O)N1CCCC1C(=O)NNC(N)=O (centres undefined)
not listed: TAB113
inactive: all other assays above

NCCCC(N)CC(=O)NC1CNC(=O)C(C2CC(O)N=C(N)N2)NC(=O)/C(=C/NC(N)=O)NC(=O)C(CO)NC(=O)C(CO)NC1=O (stereo not drawn) (ξβ3hOrn-[Dap]SS[ΔAla(Z-3-ureido)][X2]; lactam 1-C; configuration not given here)
not listed: ATS95
inactive: all other assays above
